NSD2 inh – NSD2 (human) methyltransferase inhibition. NSD2 peptide methylation, AlphaScreen, 120 min. 0.54% of 310,000 active. inhibition, % at 12.5 µM. AID 743445
Target sequence (O96028 whole entry, looked up): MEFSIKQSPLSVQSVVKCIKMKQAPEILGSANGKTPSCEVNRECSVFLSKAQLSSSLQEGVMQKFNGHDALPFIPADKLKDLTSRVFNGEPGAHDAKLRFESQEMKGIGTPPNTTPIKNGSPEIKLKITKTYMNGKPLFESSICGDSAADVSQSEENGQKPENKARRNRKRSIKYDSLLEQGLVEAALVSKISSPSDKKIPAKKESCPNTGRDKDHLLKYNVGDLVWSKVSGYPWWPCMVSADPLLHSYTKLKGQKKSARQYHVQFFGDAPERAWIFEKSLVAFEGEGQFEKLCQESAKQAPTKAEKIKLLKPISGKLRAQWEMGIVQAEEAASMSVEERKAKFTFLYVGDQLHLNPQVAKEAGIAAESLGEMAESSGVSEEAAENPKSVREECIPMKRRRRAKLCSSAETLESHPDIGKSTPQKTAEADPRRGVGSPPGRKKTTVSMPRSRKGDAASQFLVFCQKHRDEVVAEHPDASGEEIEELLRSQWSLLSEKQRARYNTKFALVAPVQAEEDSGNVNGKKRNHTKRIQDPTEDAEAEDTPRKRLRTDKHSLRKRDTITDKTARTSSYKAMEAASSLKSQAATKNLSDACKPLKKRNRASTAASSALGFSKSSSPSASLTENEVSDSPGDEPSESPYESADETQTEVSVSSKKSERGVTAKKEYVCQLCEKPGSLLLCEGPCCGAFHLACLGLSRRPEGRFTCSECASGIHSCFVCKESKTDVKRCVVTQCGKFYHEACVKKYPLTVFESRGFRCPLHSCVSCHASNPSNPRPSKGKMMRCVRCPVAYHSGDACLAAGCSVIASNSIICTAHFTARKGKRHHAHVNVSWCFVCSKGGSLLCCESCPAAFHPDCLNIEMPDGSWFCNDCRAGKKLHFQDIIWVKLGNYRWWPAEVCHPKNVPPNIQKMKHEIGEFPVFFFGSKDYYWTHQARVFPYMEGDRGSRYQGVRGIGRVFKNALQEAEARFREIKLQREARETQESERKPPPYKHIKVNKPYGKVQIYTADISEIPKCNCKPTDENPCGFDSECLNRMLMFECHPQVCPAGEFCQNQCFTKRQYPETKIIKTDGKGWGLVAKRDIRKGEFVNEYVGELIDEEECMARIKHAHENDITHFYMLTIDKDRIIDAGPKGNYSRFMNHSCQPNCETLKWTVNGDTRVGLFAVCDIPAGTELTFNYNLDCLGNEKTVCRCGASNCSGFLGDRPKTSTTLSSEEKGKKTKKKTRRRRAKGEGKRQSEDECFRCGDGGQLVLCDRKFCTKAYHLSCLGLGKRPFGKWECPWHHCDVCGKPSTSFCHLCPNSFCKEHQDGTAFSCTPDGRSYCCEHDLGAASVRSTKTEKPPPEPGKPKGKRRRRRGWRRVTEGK
MITF act – MITF TRPM1 promoter activation in melanoma cells | SK-MEL-5 TRPM1-promoter luciferase, 24 h; % of positive control, neutral wells = 0 | activation, % at 12.5 µM | 0.75% of 300,000 active;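 active means mean activation of at least 80% with every replicate also reaching 80%; inconclusive means mean reaches 80% but some replicate falls short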;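 further: 0% = neutral control wells and 100% = parthenolide positive control wells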
Dyrk1A ADPGlo – Dyrk1A (rat) kinase inhibition; 0.43% of 310,000 active; AID 504441; inhibition, % at 12.5 µM; Q63470; ADP-Glo luminescence, NFATc1 peptide;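 further: plate controls were vehicle with enzyme for no effect and no enzyme for full effect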
INS-1E GSIS act – primary screen for activators of insulin secretion dependent on glucose, INS-1E cells, GLuc reporter luminescence. INS-1E GLuc reporter insulin secretion, 2-3 h. activation, % at 16.6 µM. 0.61% of 370,000 active;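 active means lowest replicate activation of at least 40%, so every replicate reaches that level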;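 further: 0% = median of neutral control wells and 100% = median of IBMX positive control wells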
miR122 inh – miR-122 inhibition in Huh7 cells; Huh7 miR-122 Renilla luciferase sensor, 48 h; neutral wells = 0, positive control = 100; activation (reporter increase), % at 12.5 µM; 0.3% of 340,000 active;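 active means mean replicate activation score at least 90 and every replicate individually at or above 90; inconclusive means only one of the two criteria met; inactive means neither criterion met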;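 further: higher luciferase means less miR-122 activity so hits act as miR-122 inhibitors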
Wnt act – activates Wnt/beta-catenin signaling in a reporter cell assay | activator, plate reader | activation, % at 9.35 µM | 1.2% of 300,000 active; in the data active means activation above about 30%, passing the limit was not always enough; inconclusive means no clear call, values can overlap the other calls;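 further: 0% = neutral control wells and 100% = positive control wells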
Numbers without * were called inactive; ? = inconclusive; . = no result shown; [ ] = dose if it differs, or a comment. A selection: hits, their analogues and other compounds. The true share with any hit is near 2.4%. Unless noted, no stated cut-off is given here; in the data, active means inhibition above about 50%; inactive means the rest.

SMILES | NSD2 inh | MITF act | Dyrk1A ADPGlo | INS-1E GSIS act | miR122 inh | Wnt act
C[C@@H]1CN([C@@H](C)CO)C(=O)c2cccc(NS(=O)(=O)c3ccccc3)c2O[C@@H]1CN(C)Cc1ccc(C(=O)Nc2ccccc2N)cc1 | . | . | . | 11.6 | 180.9*[16.7 µM] | .
O=C(NNS(=O)(=O)c1ccc(Cl)cc1)c1cccs1 | -1.4 | -2.9 | . | -4.8 | 115.6* | 1.4
CCC(=O)N[C@H]1C=C[C@H](CC(=O)NCc2ccccc2OC)O[C@@H]1CO | . | . | . | 5.0 | . | .
COc1ccccc1C(=O)Nc1ccc(NC(=O)c2ccco2)cn1 | 0.0 | 92.0* | 0.6 | -4.1 | 0.9 | 17.9
CN(c1ccc(C(=O)NCCSC(C)(C)C)cc1)S(=O)(=O)c1ccccc1 | 0.9 | 7.2 | -8.2 | -24.4 | 19.3 | 44.1*
O=C(CCS(=O)(=O)c1ccccc1)NC1CCCCC1 | -3.3 | 105.3* | -8.2 | 8.7 | 0.1 | 22.3
CC(C)NC(=O)N1[C@@H]2CN(CC(F)(F)F)C[C@H]1C2c1ccccc1 (stereo partly drawn) | . | . | . | 1.1 | . | .
O=C1C(N2CCOCC2)=C(n2nnc3ccccc32)C(=O)c2ccccc21 | 117.4* | -97.3 | 23.1 | . | -17.7 | -21.1
CCC(=O)N1[C@@H]2c3ccc(C4=CCCCC4)c(=O)n3C[C@@H]2[C@@H](CO)[C@@H]1C(=O)NC1CCC1 | . | . | . | 16.2 | -8.7[16.7 µM] | .
O=C(Nc1ccc(NC(=O)c2ccccc2F)cc1)c1cccs1 | -1.8 | 136.9* | . | 0.7 | 3.8 | 37.0*
CCNC(=S)N/N=C/c1cc(C)n(-c2ccc(Cl)cc2)c1C | 1.0 | 86.4* | . | 30.9 | . | 1.3
CCCNC(=O)C[C@@H]1CC[C@H]2[C@@H](COC[C@@H](O)CN2CC2CCCCC2)O1 | . | . | . | -1.4 | 9.0[16.7 µM] | .
CN1C(=O)c2cc(NC(=O)c3cccc(F)c3)ccc2OC[C@@H]2O[C@@H](CC(=O)Nc3ccccc3)CC[C@H]21 | . | . | . | -9.8 | -7.5[16.7 µM] | .
O=[N+]([O-])c1ccc(C(=S)N2CCCC2)cc1 | -2.9 | -5.9 | -4.6 | 0.8 | 4.2 | 36.7*
Cc1ccccc1Cc1c(C)nc2nc(SCC(=O)NCc3ccco3)nn2c1C | 0.9 | -4.9 | 2.7 | . | 10.5 | .
COc1ccc(/C=C/c2ccncc2)cc1 | -1.2 | 73.8 | 2.5 | . | -1.1 | 45.7*
C[C@H](CO)N1C[C@H](C)[C@@H](CN(C)Cc2ccc(C(=O)Nc3ccccc3N)cc2)Oc2c(NS(=O)(=O)c3ccccc3)cccc2C1=O | . | . | . | 9.8 | . | .
CCc1cc(C(=O)OC)c(NC(=O)c2ccoc2C)s1 | -0.1 | -1.7 | -12.7 | 20.7 | . | 1.1
Cc1cc(C)c(S(=O)(=O)Nc2ccc3c4c(cccc24)CC3)c(C)c1 | 7.6 | -59.3 | -2.0 | -31.8 | 111.1* | .
Cc1nnc(NC(=O)c2ccc(S(=O)(=O)N3CCCCC3)cc2)s1 | 4.9 | 1.0 | -2.1 | 8.5 | . | 62.6*
Cc1cc(NC(=O)c2ccc(OCC3CCCO3)cc2)ccc1Br (stereo not drawn) | -0.6 | . | . | . | -10.2 | 52.0*
COc1ccccc1CN(C)C(=O)C1COc2ccccc2O1 (stereo not drawn) | 1.0 | . | 2.3 | . | 11.8 | 39.0*
Nn1c(SCc2ccccc2F)nnc1-c1cccnc1 | -1.1 | . | . | 5.2 | 7.4 | 51.8*
COCC(=O)N1CC2(C1)[C@@H](c1ccc(-c3ccccc3)cc1)[C@@H](CO)N2C(=O)COC | . | . | . | -1.4 | . | .
Cc1ccc(NC2=C/C(=N/S(=O)(=O)c3cccs3)c3ccccc3C2=O)cc1C | -0.3 | 22.3 | -6.4 | 9.7 | 1.5 | -14.1
SMILES | NSD2 inh | MITF act | Dyrk1A ADPGlo | INS-1E GSIS act | miR122 inh | Wnt act
C[C@H](CO)N1C[C@H](C)[C@H](CN(C)C(=O)Nc2ccc(C(F)(F)F)cc2)Oc2ccc(NS(=O)(=O)c3ccc(Cl)cc3)cc2C1=O | . | . | . | -19.5 | 6.2[16.7 µM] | .
Cc1ccc(NC(=O)c2cc(C)on2)cc1 | -0.4 | 96.8* | -19.7 | 19.1 | -2.6 | .
Cc1ccc(-c2ccc(C3[C@@H]4CN(Cc5ccccc5)C[C@H]3N4)cc2)cc1 (stereo partly drawn) | . | . | . | -3.4 | . | .
CC(C)C[C@H](N)c1cn([C@@H](Cc2cc3ccccc3[nH]2)C(=O)N2CCNCC2)nn1 | . | 35.4 | 9.2 | 6.3 | . | 1.1
CS(=O)(=O)N1CCN(c2cnn(-c3ccccc3)c(=O)c2Cl)CC1 | . | 15.3 | -2.8 | 8.8 | -0.3 | 1.7
CCC(=O)Nc1nnc(/C=C/c2ccc(OC)cc2)s1 | -0.7 | . | . | -1.6 | . | 34.0*
O=C(CCN1CCOCC1)c1ccc(N2CCCCC2)cc1 | . | 42.7 | 41.9 | 51.3* | 0.0 | 1.1
CCOC(=O)c1ccc(NC(=O)/C=C/c2cccs2)cc1 | -5.6 | 87.7* | 4.8 | 1.1 | . | 25.1
CC(C)(C)c1ccc(C(=O)NCc2ccccc2)cc1 | 1.6 | 88.4* | -1.7 | 3.2 | . | 6.6
C[C@H](CO)N1C[C@H](C)[C@H](CN(C)S(=O)(=O)c2ccc(C(F)(F)F)cc2)OCc2ccccc2-c2c(n(C)c3ccccc23)C1=O | . | . | . | -2.5 | . | .
O=C(COc1ccccc1)Nc1cccc(-c2nc3cc4ccccc4cc3[nH]2)c1 | -2.8 | 105.5* | 5.8 | -33.9 | 0.3 | .
CC(C)CC#Cc1ccc([C@H]2[C@H]3CN(C(=O)c4ccc5c(c4)OCO5)CC(=O)N3[C@H]2CO)cc1 | . | . | . | 7.2 | . | .
CCOC(=O)c1[nH]c(C)c(C(=O)Nc2ccccc2C)c1C | . | -5.0 | 16.5 | 16.9 | 138.3* | -0.9
CC1(C)CC(=O)C2=C(C1)Nc1ccccc1NC2c1ccc2c(c1)OCO2 (stereo not drawn) | 26.1 | . | -5.1 | . | 3.1 | 43.8*
CC1=CC(c2ccccc2)n2nc(NC(=O)CCC(=O)O)nc2N1 (stereo not drawn) | -1.0 | -0.6 | -3.6 | 65.5* | -6.0 | 0.1
CN(C(=O)CSc1nc2ccccc2o1)C1CCCCC1 | -1.6 | ? | -6.9 | 18.4 | -8.8 | 57.1*
CN(C)c1ccc(-c2nn3c(-c4ccco4)nnc3s2)cc1 | -15.1 | . | . | . | . | .
Cc1cc(-c2ccc(Br)cc2)n2nc(C)cc2n1 | -30.5 | . | . | 42.6* | 3.5 | 1.7
O=C(Nc1nnc(-c2cccs2)s1)c1cccc(F)c1 | -5.4 | 32.5 | -0.3 | 1.8 | -0.5 | 39.3*
C=CCSc1nncn1/N=C/c1ccc(OC)cc1 | -8.5 | 92.0* | 11.1 | . | . | 26.9
Clc1nc2ccccc2cc1-c1nnn(-c2ccccc2Br)n1 | . | 46.5 | 1.3 | 3.4 | . | 29.6
Nc1nc2n(n1)C(c1cccc(Cl)c1)CC(c1ccc(F)cc1)N2 (stereo not drawn) | . | -6.5 | 9.8 | 48.5* | -1.2 | -0.4
CC(=O)c1cnc2c(-c3cccc(Br)c3)cnn2c1C | 0.1 | 94.7* | -2.6 | 1.7 | 2.2 | 9.0
CC(O)C(NS(=O)(=O)c1ccc(Cl)cc1)C(=O)OCC(=O)c1ccc2c(c1)NC(=O)CO2 (stereo not drawn) | -11.1 | -15.6 | . | 13.9 | -4.7 | -1.7
COc1ccccc1-c1nnc(NC(=O)CSc2nncn2C)s1 | -1.7 | 9.0 | 1.5 | 11.4 | . | 53.7*
CC(C)c1ccc(OCc2ccc(C(=O)O)o2)cc1 | 44.8 | -18.3 | -3.8 | 11.7 | . | 12.3
